NTR1 agonist: NTR1 (human) agonism; P30989; NTR1-U2OS beta-arrestin-GFP spot imaging, agonist mode; activation, % at 20 µM; 0.17% of 330,000 active; AID 493036;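 active = activation at or above 40% of the spot to cytoplasm intensity ratio, with at least 20 cells analyzed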;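 note: 0% = DMSO without peptide and 100% = 100 nM NTR1 peptide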
TLR4 MyD88 comp: TLR4-MyD88 interaction inhibition in cells; inhibition, % at 8.4 µM; 0.18% of 200,000 active; HeLa CL3-4 TLR4/MyD88 BLA complementation, FRET ratio; O00206+Q99836; AID 861; in the data active = inhibition above about 25%;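 note: 0% = vehicle and 100% = reference inhibitor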
TLR9-MyD88 inh: inhibitors of human TLR9-MyD88 binding. Q9NR96+Q99836. CHO BLA complementation TLR9-MyD88, CCF4 FRET ratio. inhibition, % at 4.98 µM. 0.21% of 340,000 active. AID 504734;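 active = inhibition above the mean over all tested compounds plus 3 SD, cut at about 21% in these data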;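 note: 0% = DMSO only wells and 100% = clavulanate BLA inhibitor control wells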
Beta2AR agonist: activates human beta-2 adrenergic receptor causing internalization; P07550; Am2.2-beta2AR cells, FAP receptor internalization, flow cytometry; 0.43% of 340,000 active; response, % (concentration not given with the values);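 active = response above a set limit, near 3 SD of response in nonfluorescent compounds, cut at about 42% in these data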
ABHD5-PLIN5 inh: inhibitors of human ABHD5-perilipin-5 interaction | Q00G26+Q8WTS1 | Split G. princeps luciferase complementation, luminescence, 4 h | inhibition, % at 4 µM | 0.78% of 360,000 active | AID 602281;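 active = inhibition above the mean inhibition across every tested compound plus 3 SD, cut at about 22% in these data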;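 note: 0% = DMSO only wells and the 100% control is not disclosed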
NOD2 RIPK2 PPI: NOD2-RIPK2 protein interaction inhibition; 0.38% of 360,000 active; O43353; inhibition, % at 4.98 µM; CHO BLA complementation NOD2-RIPK2, CCF4 ratio; in the data active = inhibition above about 21%;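 note: 0% = vehicle only and 100% = reference blocker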
ABHD5 PLIN5 conf: confirmation of human ABHD5-PLIN5 interaction inhibitors. biochemical ABHD5-PLIN5 interaction, luminescence. AID 651612. inhibition, % at 4 µM. shares compounds with ABHD5-PLIN5 inh. 67% of 2,200 active; in the data active = inhibition above about 23%;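 note: 0% = DMSO vehicle wells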
HNF4 split-luc: counter-screen for ABHD5-PLIN5 inhibitors: HNF4 split-luciferase; HNF4 dimerization, luminescence, biochemical; 77% of 2,200 active; shares compounds with ABHD5-PLIN5 inh; AID 651674; inhibition, % at 4 µM;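 active = mean inhibition across replicate wells exceeding the computed hit threshold, cut at about 13% in these data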;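 note: light from luciferase halves that rejoin when HNF4 fusion proteins dimerize; 0% = DMSO only wells and the 100% control is not given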
Target sequence (P41235 whole entry, looked up, the tested form may be a part): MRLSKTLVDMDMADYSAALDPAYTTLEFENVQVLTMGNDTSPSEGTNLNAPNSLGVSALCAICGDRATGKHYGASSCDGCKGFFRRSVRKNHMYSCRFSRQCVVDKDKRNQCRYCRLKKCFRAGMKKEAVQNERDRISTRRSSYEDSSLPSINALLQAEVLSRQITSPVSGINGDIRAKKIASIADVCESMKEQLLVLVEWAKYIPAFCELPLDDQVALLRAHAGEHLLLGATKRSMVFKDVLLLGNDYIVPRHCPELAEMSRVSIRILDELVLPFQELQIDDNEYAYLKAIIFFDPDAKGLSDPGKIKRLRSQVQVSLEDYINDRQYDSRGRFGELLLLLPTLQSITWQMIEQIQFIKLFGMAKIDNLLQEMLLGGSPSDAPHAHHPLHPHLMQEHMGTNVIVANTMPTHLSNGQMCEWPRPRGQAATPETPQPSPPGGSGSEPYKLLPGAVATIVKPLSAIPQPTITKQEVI
An asterisk follows results filed as active; x = no result shown. An excerpt weighted towards active compounds, which were near 1.5% of everything screened.

SMILES	NTR1 agonist	TLR4 MyD88 comp	TLR9-MyD88 inh	Beta2AR agonist	ABHD5-PLIN5 inh	NOD2 RIPK2 PPI	ABHD5 PLIN5 conf	HNF4 split-luc
CC1(C)Cc2cccc(OCC(=O)N3CCN(c4ccccc4F)CC3)c2O1	2.6	x	5.8	-6.2	-5.5	-1.0	x	x
CCOC(=O)C(=Cc1c[nH]c2ccc(S(=O)(=O)N(C)C)cc12)C(=O)OCC	6.9	x	5.5	19.2	51.5*	8.4	63.1*	58.0*
COc1ccc(C=CC(=O)c2ccc3cc(OC)c(OC)cc3c2)cc1OC	x	x	9.9	x	41.4*	14.6	41.3*	26.3*
CCCCNC(=O)C1(C)CCN1Cc1ccc(C#N)cc1 (centres undefined)	x	x	x	x	-0.7	-3.1	x	x
COc1ccc(OC(F)(F)F)cc1CC1(C)C(=O)Nc2ccc(S(=O)(=O)NC3CCCCC3)cc21 (centres undefined)	x	x	x	x	-7.6	7.3	x	x
CCN(CC)C(=O)C1=C(C)N(CCCOC)C(=O)C(CC(=O)NCCCCc2ccccc2)C1 (centres undefined)	x	x	-8.2	x	1.9	11.2	x	x
COc1ccc(/C=N/Nc2ccc(C(=O)O)cc2)c(OC)c1OC	-0.2	x	-3.4	17.2	-0.5	-4.7	x	x
CC(C)C[C@H]1CNC(=S)N1C[C@H]1CCCN1C[C@H](Cc1ccc(O)cc1)N1C[C@H](Cc2ccc(O)cc2)N(CCc2ccccc2)C1=S	x	x	x	x	23.3*	-11.5	8.0	1.5
CCc1nc2ccc(C(=O)N(C)CCCN(C)C)cn2c1N(C=O)CCC(C)C	x	x	x	x	-3.8	-0.7	x	x
Cc1cc2oc(=O)sc2cc1NS(=O)(=O)c1cccc2cccnc12	-1.4	x	-4.3	-9.4	-11.1	-2.7	x	x
CN(Cc1ccco1)S(=O)(=O)c1nnc(NC(=O)c2ccccc2Cl)s1	-0.3	x	4.0	2.5	29.5*	6.4	45.7*	74.2*
Cc1cccc(-c2ccc(O)cc2CN2CCN(c3ncc(Cc4ccccc4)cn3)CC2)c1	x	x	x	x	-14.4	-21.7	x	x
CN(C)c1ccc(-c2[nH][nH]c(=O)c2NC(=O)c2ccc3ccccc3n2)cc1	x	x	x	x	54.2*	10.4	-52.1	47.9*
O=C1/C(=C\c2ccncc2)CCc2ccccc21	5.6	x	-6.4	-1.7	31.8*	8.6	63.3*	60.0*
C#CCOCCOCCOCCNc1nc(N2CCOCC2)nc(N2CCN(C(=O)CCCCCCCCCCNC(=O)[C@H]([C@@H](C)CC)n3cc(CCCCN=C(N)N)nn3)CC2)n1	-0.9	x	3.6	11.3	33.9*	5.1	2.8	-0.2
O=C1C(=Cc2ccc(Cl)cc2)CCc2ccccc21	x	x	x	x	10.0	7.0	x	x
C=C(C(=O)c1ccccc1)C(C)CC(=O)c1ccccc1 (centres undefined)	8.8	12.8	1.2	3.0	13.5	3.4	x	x
C=C(NC(=O)C(=C)NC(=O)c1csc(C2=NC3c4csc(n4)C4NC(=O)c5csc(n5)C(C(C)(O)C(C)O)NC(=O)C5CSC(=N5)/C(=C/C)NC(=O)C(C(C)O)NC(=O)c5csc(n5)C3(CC2)NC(=O)C(C)NC(=O)C(=C)NC(=O)C(=C)NC(=O)C(C(C)C)NC2C=Cc3c(C(C)O)cc(nc3C2O)C(=O)OC4C)n1)C(N)=O (centres undefined)	x	x	4.8	11.5	28.4*	-4.7	65.6*	10.4
O=C(Nc1nc2ccccc2[nH]1)NC1CCCCC1	2.0	x	13.9	-5.0	101.7*	4.4	3.8	2.9
O=C(NC1CCCCC1)C(c1ccnc2ccccc12)n1c(=O)c(-c2ccco2)nc2ccccc21 (centres undefined)	x	x	x	x	55.5*	-5.1	50.2*	8.1
O=S(=O)(Nc1ccc(Cl)cc1)c1ccc(N2CCOCC2)c(NC(=S)NCCN2CCOCC2)c1	-0.4	-15.4	2.4	2.3	30.6*	2.6	-5.1	48.4*
Cc1cccc(OCCNc2cc(N3CCN(CCO)CC3)ccc2[N+](=O)[O-])c1	1.1	-4.1	-11.3	16.8	27.4*	0.9	16.3	9.3
COc1ccc(/C=C/C(=O)c2c(O)c(OC)c3occc3c2OC)cc1	x	-3.4	10.8	18.2	49.3*	-3.8	78.9*	65.0*
CCNC(=O)N1C[C@H]2CON(C)[C@H]2C[C@H]1c1ccccc1Br	x	x	-10.2	x	0.3	7.4	x	x
O=C1ON=C(c2ccccc2)/C1=C/c1ccc(-c2ccccc2[N+](=O)[O-])o1	x	16.0	17.2	95.8*	34.9*	-2.5	102.3*	106.7*
SMILES	NTR1 agonist	TLR4 MyD88 comp	TLR9-MyD88 inh	Beta2AR agonist	ABHD5-PLIN5 inh	NOD2 RIPK2 PPI	ABHD5 PLIN5 conf	HNF4 split-luc
CN(C)CCCN(C(=O)CCc1ccccc1)c1nc2ccc(Cl)cc2s1	7.0	3.3	2.7	18.0	39.4*	3.5	23.8*	0.6
Cc1cccc2sc(N(CCCN(C)C)C(=O)c3ccc(Cl)s3)nc12	4.9	-1.9	-19.6	9.9	25.3*	8.1	15.7	8.1
NS(=O)(=O)c1ccc(N2N=C(c3ccccc3)CC2c2ccccc2Br)cc1 (centres undefined)	19.6	x	-5.4	5.8	-4.7	7.9	x	x
CC(=O)N(CCC(Cc1ccccc1)c1ccco1)Cc1ccco1 (centres undefined)	0.5	x	-7.7	-1.2	16.5	-0.6	x	x
Cc1ccc(OCC(=O)Nc2ccc(S(=O)(=O)N3CCOCC3)cc2)c(C)c1	-1.2	x	8.5	1.9	7.0	-0.9	x	x
COc1ccc(Cc2c(-c3ccc(OC)c(OC)c3)nc3cc(C)c(Br)c(C)n23)c(C)c1	x	x	x	x	3.0	-9.0	x	x
C#CCOCCOCCOCCNc1nc(N2CCN(C(=O)CCCCCCCCCCNC(=O)Cn3cc(CCCCCN)nn3)CC2)nc(N2CCN(C(=O)CCCCCCCCCCNC(=O)Cn3cc(C[C@@H](C)O)nn3)CC2)n1	1.0	x	2.5	72.2*	46.8*	8.9	4.6	-14.0
CC1(C)Cc2cccc(OCC(=O)N3CCN(c4ccccc4)CC3)c2O1	1.2	3.9	-8.4	-3.1	82.2*	-16.8	0.9	0.3
Cc1ccccc1NC(=O)CSc1nnc(-c2ccco2)c(-c2ccco2)n1	1.4	-5.1	7.9	-10.7	18.6	-5.3	x	x
Cc1ccc(NCC(=O)Nc2ccc(Br)cc2)cc1C	1.2	x	-8.8	-3.2	-1.5	-8.3	x	x
COC(=O)C1(C(=O)OC)C/C=C\CN(S(=O)(=O)c2ccccc2[N+](=O)[O-])CC1	x	x	x	x	-7.2	1.7	x	x
COc1ccc(C2CC=C(C(C)=O)CN2S(=O)(=O)c2ccc(Cl)cc2)cc1 (centres undefined)	x	x	x	x	3.3	-0.5	x	x
O=C(Cn1cc(COc2cc(F)cc(F)c2)nn1)c1ccc(O)cc1	x	x	8.6	-6.0	3.1	5.4	x	x
CC(C)Oc1ccc(C(=O)/C=C2/C(=O)Nc3ccccc32)cc1	35.4	x	5.9	13.0	62.4*	18.8	81.5*	85.9*
C#CCOCCOCCOCCNc1nc(N2CCN(C(=O)CCCCCCCCCCNC(=O)[C@@H](CCC(=O)O)n3cc(CCCCCN)nn3)CC2)nc(N2CCN(C(=O)CCCCCCCCCCNC(=O)[C@H](CCCCN)n3cc(C[C@@H](C)CC)nn3)CC2)n1	0.1	x	6.1	17.4	41.2*	3.5	17.1	-7.5
c1ccc(Cn2ncc3c(N4CCN(c5ccccc5)CC4)ncnc32)cc1	x	x	x	x	-10.0	-11.9	x	x
C/C=C/c1cccc(-c2nc(C(=O)NC3CCCC3)cc3c2[C@@H](CCO)N(S(=O)C(C)(C)C)C3)c1 (some centres undefined)	x	x	x	x	-10.2	7.4	x	x
CCOc1ccc(C(=O)NCC(=O)OCC(=O)N(C)CC(=O)Nc2ccccc2CC)cc1OCC	x	x	-7.5	-4.1	7.8	-16.3	x	x
